Laboratory results published in ChEMBL document CHEMBL4513216, “Probing the Open Global Health Chemical Diversity Library for Multistage-Active Starting Points for Next-Generation Antimalarials” (ACS Infect Dis, 2020).
Among all 65,000 compounds or so, about 2,100 (3.2%) showed an effect of 50% or more. The median lay at about -52%. The full list was thinned out, with strong results kept by preference.

test system: Plasmodium falciparum; assay: Screen against P. falciparum Asexual Blood Stage (ABS), at 5uM; type: functional, Dd2; settings: tested at 5 uM

SMILES | INHIBITION [%]
COc1cc2c(cc1CNC(=O)C(C)n1ccnc1C(C)C)CCC2 (centres undefined) | 60.2
CC(C)OCc1ncn2c1CN(Cc1ccoc1)CCC2 | -4.62
CN1CCC(Cc2cncc(-c3ccccc3C(=O)O)n2)C1 (centres undefined) | -92
Cc1cc(NC(=O)CN2CCCC(Cn3nc(C)nc3C)C2)n(C)n1 (centres undefined) | 54.5
Fc1cccc(C2CCCN2Cc2nnnn2C2CC2)c1 (centres undefined) | -26.9
Fc1ccc(CN2CCCC2Cn2cncn2)c2ncccc12 (centres undefined) | 13.9
CCOc1ccc(C(=O)Nc2c(C)nc3ccc(Cl)cn3c2=O)cc1 | -87.3
CCC[C@@H]1CN(Cc2cc3c(cc2OC)OCCO3)C[C@H]1C(=O)O | -28.5
CN1CCCC[C@@H]2[C@H]1[C@@H](c1ccccc1)CCN2S(=O)(=O)N1CCCC1 | 52
CC(CNC(=O)C1(c2ccc(F)cc2)CC1)CN1CCCC1=O (centres undefined) | 11.4
Cn1ccnc1CN1CCC2(CC1)CN(c1ccccn1)CCO2 | -254
Cc1nc(CN2CCCN(C(=O)c3cccnc3O)CC2)cs1 | 49.4
COc1cccc(OC)c1-c1ccnc2cc(CC(=O)NC(C)C)nn12 | -158
Cc1cnn(C2CCCN(C(=O)c3cn(-c4ccccc4)nn3)C2)c1 (centres undefined) | -119
CCc1ccc(C(C)NC(=O)CN(C)Cc2ccc(C)o2)cc1 (centres undefined) | 13.3
COc1c(CNC2CCSc3ccc(F)cc32)c(C)nn1C (centres undefined) | -115
CN1CCN(C(CNC(=O)CCn2cccn2)c2cccs2)CC1 (centres undefined) | -29.5
COCCN(C/C=C/c1ccccc1)Cc1ccccn1 | 23.1
CC(C)(C)CN1CCCC12CCN(S(=O)(=O)c1ccccc1)C2 (centres undefined) | 32.5
O=C(NCCc1cccs1)[C@]12COC[C@H]1CN(Cc1ccncc1)C2 | -31
COC(=O)c1ncccc1N1CCN(C(=O)CN2CCOCC2)CC1 | -131
O=C(O)c1ccnc(SCC(F)(F)F)c1 | -13.4
CN1CCC2(COCCN(Cc3cccc(C#N)c3)C2)C1 (centres undefined) | 57
CCC[C@@H]1CN(C(=O)c2cc3ccccc3cc2O)C[C@H]1N(C)C | 52.8
O=C(C1CC1)N1CC2(CCNCC2)c2cc(F)ccc21 | 13.7
O=C(CCc1ccccn1)N1CCCC(n2cncn2)C1 (centres undefined) | -46.3
CC(C)c1nn(C)c(N(C)C)c1CNCc1ccccc1CO | 44.8

SMILES | INHIBITION [%]
Cc1ncccc1NC(=O)c1nc2c(n1C)CCN(C(=O)C1CC1)C2 | -117
CCCc1ncc(C(=O)N2CCOc3ncccc32)s1 | -13.4
CN(C)[C@@H]1CCN(S(C)(=O)=O)[C@H]1Cc1ccccc1 | 19.4
Cc1nn(-c2ccccc2)c(C)c1-c1ccnc(N2CCCNCC2)n1 | 66.9
O=C(Nc1cccc(N2CCCC2)c1)C1CCCN1c1nccs1 (centres undefined) | -129
CCNC(=O)C1CCCN(C(=O)Nc2ccc3c(c2)CCCN3C)C1 (centres undefined) | 13.1
CC(C)n1nc2c(cc1=O)CN(c1ncnc3ccccc13)CC2 | -52.6
Cn1ccnc1CN1CCN(CC2CC2)[C@@H]2CS(=O)(=O)C[C@@H]21 | -222
CC(=O)NCCC(=O)NCC1(c2c(F)cccc2F)CCCC1 | -77.3
Cc1cc(=O)n2nc(Oc3ccc(F)c(F)c3)sc2n1 | -13.2
CN(C)CCN1C(=O)CCC12CCCN(C(=O)CC1CC1)CC2 (centres undefined) | -26.4
Cn1cc(CN2CCCC3(COCCN(Cc4c[nH]nn4)C3)C2)cn1 (centres undefined) | -58.4
CN(Cc1ccncc1)CC1CCCN(CCc2ccc(Cl)cc2)C1 (centres undefined) | -23.8
CC(C)(C#N)c1ccccc1CN1CCC(N2CCCC2=O)CC1 | -50.6
CS(=O)(=O)N1CC2(CCCN2Cc2ccc(Cl)cc2)Cc2ccccc21 (centres undefined) | -33
c1csc(C(CNCc2cccc3c2OCO3)N2CCOCC2)c1 (centres undefined) | 40.2
CC(NC(=O)NCCCn1cncn1)c1ccc(C(F)(F)F)cc1 (centres undefined) | 57.2
CCOc1ccnc(N2CCCN(c3nc(CC)ns3)CC2)n1 | -63.7
CC(CNC(=O)c1cnc[nH]1)Oc1ccccc1Br (centres undefined) | -61.4
O=C(c1ccccc1)N1CCN(CC(O)c2ccc(F)cc2)CC1 (centres undefined) | -120
CC(C)(C)OC(=O)NCCc1csc(N2CCCC2)n1 | -50.6
CN(Cc1ccc(F)cc1)S(=O)(=O)N1CCOCC1 | -118
O=C(c1cccc(Cn2ccnc2)c1)N1CCCC(n2cccn2)C1 (centres undefined) | 61.4
CC(OCC1CC1)C(=O)Nc1cccc(C(=O)Nc2ccncc2)c1 (centres undefined) | -140
COc1c(CNC2CCCc3ccccc32)c(C(C)C)nn1C (centres undefined) | 64.8
O=C(NCC1CCN(Cc2cc3ccccc3[nH]2)C1)C1CCCCC1 (centres undefined) | 8.98
CSc1ccc(CNC(c2ccccc2F)c2nccn2C)cc1 (centres undefined) | -98
